mHTT CaM bind: disrupts binding of mutant huntingtin to calmodulin. AlphaScreen His-mHTT/GST-CaM binding, luminescence. AID 1671202. actives 3.6% (n = 190,000). inhibition, % at 15 µM. P42858;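 further: 0% = both proteins with DMSO and 100% = one protein alone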
Target sequence (P42858 whole entry, looked up, stated change not applied): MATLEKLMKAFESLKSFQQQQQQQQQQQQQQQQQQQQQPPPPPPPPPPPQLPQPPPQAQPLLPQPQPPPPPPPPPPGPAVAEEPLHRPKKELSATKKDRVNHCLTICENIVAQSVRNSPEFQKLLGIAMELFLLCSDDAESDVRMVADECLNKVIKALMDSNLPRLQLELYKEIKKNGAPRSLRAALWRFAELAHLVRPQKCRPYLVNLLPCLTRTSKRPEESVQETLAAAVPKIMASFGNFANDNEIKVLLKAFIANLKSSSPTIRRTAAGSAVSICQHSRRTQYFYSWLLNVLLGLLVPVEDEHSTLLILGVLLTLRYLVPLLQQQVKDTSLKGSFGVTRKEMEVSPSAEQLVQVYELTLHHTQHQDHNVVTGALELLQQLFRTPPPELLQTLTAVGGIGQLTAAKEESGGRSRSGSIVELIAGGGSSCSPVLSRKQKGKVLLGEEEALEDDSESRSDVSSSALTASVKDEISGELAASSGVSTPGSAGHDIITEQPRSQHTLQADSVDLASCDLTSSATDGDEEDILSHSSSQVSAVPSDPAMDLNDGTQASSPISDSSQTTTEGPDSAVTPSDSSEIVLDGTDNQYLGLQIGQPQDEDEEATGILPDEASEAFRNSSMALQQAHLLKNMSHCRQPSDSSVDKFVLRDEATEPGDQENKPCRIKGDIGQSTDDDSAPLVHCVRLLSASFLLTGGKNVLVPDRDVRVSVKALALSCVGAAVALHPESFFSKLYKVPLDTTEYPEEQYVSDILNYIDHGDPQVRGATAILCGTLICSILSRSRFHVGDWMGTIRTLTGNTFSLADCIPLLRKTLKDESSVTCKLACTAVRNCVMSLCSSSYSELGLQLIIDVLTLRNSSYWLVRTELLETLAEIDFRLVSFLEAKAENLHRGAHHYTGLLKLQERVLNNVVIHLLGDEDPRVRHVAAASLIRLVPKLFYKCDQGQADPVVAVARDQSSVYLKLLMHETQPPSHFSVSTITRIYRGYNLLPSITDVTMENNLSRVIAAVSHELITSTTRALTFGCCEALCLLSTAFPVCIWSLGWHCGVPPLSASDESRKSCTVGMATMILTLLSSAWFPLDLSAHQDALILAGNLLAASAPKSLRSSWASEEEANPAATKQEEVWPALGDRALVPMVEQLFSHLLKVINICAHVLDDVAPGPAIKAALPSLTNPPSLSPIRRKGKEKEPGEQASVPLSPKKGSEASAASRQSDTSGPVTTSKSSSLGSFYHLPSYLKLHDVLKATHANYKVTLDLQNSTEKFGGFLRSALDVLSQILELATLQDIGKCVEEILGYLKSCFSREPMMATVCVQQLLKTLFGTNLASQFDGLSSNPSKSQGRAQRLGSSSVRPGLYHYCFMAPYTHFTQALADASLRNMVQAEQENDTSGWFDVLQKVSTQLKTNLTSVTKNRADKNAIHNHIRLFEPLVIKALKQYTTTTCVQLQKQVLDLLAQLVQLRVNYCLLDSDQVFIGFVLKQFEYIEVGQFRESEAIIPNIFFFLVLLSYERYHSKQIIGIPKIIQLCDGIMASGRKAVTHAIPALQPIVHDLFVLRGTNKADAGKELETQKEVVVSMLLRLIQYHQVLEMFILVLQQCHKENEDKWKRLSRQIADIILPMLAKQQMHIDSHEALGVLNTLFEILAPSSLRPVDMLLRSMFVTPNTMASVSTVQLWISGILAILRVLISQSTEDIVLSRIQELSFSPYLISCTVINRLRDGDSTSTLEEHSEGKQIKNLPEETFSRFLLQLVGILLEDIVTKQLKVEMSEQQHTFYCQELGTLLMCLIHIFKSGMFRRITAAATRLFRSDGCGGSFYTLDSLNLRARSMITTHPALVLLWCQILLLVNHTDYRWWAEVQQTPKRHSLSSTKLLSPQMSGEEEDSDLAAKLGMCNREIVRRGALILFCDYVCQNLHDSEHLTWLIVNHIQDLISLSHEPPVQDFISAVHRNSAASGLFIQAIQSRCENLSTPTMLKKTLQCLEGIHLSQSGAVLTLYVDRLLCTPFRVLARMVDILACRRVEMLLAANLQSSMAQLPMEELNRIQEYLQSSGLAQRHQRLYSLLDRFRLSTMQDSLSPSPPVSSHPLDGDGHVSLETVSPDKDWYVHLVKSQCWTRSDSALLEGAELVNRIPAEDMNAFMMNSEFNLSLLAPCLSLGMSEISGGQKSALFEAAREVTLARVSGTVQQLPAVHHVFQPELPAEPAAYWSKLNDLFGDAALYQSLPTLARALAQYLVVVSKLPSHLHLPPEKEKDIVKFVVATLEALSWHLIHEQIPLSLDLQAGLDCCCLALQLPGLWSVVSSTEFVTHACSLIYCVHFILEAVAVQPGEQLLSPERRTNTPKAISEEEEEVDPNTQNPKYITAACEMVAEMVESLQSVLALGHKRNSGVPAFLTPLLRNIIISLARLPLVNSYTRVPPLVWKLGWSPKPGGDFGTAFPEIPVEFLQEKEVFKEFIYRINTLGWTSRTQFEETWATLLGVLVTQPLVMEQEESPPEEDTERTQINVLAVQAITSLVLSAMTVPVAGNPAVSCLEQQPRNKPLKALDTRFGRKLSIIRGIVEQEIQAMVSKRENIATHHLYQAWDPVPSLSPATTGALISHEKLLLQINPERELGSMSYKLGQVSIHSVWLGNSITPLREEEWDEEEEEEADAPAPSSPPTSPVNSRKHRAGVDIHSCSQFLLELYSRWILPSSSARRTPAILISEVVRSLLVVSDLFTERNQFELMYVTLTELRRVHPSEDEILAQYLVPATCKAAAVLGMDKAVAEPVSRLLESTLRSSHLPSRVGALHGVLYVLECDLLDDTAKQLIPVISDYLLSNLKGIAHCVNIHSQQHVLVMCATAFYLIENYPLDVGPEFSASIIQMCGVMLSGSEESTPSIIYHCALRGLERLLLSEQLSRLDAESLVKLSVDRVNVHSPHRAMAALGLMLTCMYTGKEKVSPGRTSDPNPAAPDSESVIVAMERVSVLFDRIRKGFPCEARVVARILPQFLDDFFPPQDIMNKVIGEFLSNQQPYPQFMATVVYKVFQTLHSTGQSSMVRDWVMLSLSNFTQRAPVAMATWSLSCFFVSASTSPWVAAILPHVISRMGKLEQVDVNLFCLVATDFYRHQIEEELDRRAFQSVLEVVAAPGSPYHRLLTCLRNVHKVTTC
Pf apPOL inh: Pf-apPOL DNA polymerase inhibition. Recombinant Pf-apPOL, molecular beacon fluorescence, 1.5 h. inhibition, % at 10 µM. actives 0.25% (n = 210,000). AID 1794808
Numbers without * were called inactive; i = inactive; / = not tested or not shown; ! = not active in a repeat. Rows were chosen to be rich in hits. Some 3.5% of all compounds tested hit in one or more screens of this group. No stated cut-off is given here; in the data, active means inhibition above about 50%; inactive means the rest.

SMILES	mHTT CaM bind	Pf apPOL inh
O=c1[nH]c2ccc(Br)cc2c(-c2ccccc2)c1CN1CCCCC1	100*	-3
COCCN(CCOC)S(=O)(=O)c1ccc(C(=O)Nc2nnc(C)o2)cc1	22	-58
NC(=O)c1cc(N2CCCC2)nc2ccccc12	-1	-2
CC(Oc1cccc(Cl)c1)C(=O)N1CCN(c2ccc([N+](=O)[O-])cc2)CC1 (stereo unspecified)	-1	-2
COc1cc([N+](=O)[O-])cc2c1NC(C(C)C)C1CC=CC21 (stereo unspecified)	16	-4
CCCC1N=C(c2ccc(Cl)cc2)CC(c2cccc(OC)c2O)N1 (stereo unspecified)	52*	-4
COc1ccc(NS(=O)(=O)c2ccc(NS(=O)(=O)c3ccc(NC(C)=O)cc3)cc2)cc1	0	-1
CC1=C(C(=O)Nc2cccc(C(F)(F)F)c2)C(c2ccccc2)C2=C(CC(C)(C)CC2=O)N1 (stereo unspecified)	92*	1
Cn1c(=O)c2c(nc3n(CCc4ccccc4)c(C45CC6CC(CC(C6)C4)C5)cn23)n(C)c1=O	5	-2
COc1ccccc1N1CCN(C(=O)c2sc3cccc(F)c3c2OC)CC1	78*	-8
CCOc1cc(C=O)cc(Cl)c1OC(C)C	-5	-8
Fc1ccc(-c2csc(Nc3ccc(Oc4ccccc4)cc3)n2)cc1	48	-2
COC(=O)c1ccc(C(=O)OC)c(NC(=O)N2CC3CCCN3c3ccccc32)c1 (stereo unspecified)	58*	0
COc1cc(CN2CCCCCCC2)cc(OC)c1O	72*	-4
COc1cccc(CNC(=O)c2nc(C)n(C3CCN(S(C)(=O)=O)CC3)c2C)c1	8	-4
CCCn1cc(C2=CCN(C(=O)Nc3ccc(OC)cc3)CC2)c2cccnc21	12	-6
CCOc1cc(N2C(=O)CC3CS(=O)(=O)CC32)c(OCC)cc1NC(=O)c1ccccc1 (stereo unspecified)	3	-4
O=C(c1noc2c1CCCCC2)N1CCN(c2ccccc2F)CC1	-13	-2
Cc1ccc(S(=O)(=O)N2CCC(=O)N([C@H](COCc3ccc(Cl)cc3Cl)Cc3ccccc3)CC2)cc1	-10	-4
COCCC1CCN(C(=O)c2ccc(C)s2)CC1	-4	-2
Brc1cccc(CN2CCc3nc(N4CCCC4)ncc3C2)c1	100*	7
Cc1ccc(C2=NC(C)(C)NC(c3ccccc3O)C2)cc1 (stereo unspecified)	100*	-3
CC(C)NC(=O)c1cc2cn(C3CCCC3)cc2s1	17	-4
COc1ccc(C2C3=C(CC(C)(C)CC3=O)OC3=C2C(=O)CC(C)(C)C3)cc1OC	-3	2
COc1ccc(NS(=O)(=O)c2ccc(NS(C)(=O)=O)cc2)cc1	2	55*
SMILES	mHTT CaM bind	Pf apPOL inh
COc1ccc(C(=O)Nc2nc3ccc(C)cc3s2)cc1OC	51*!	2
N#CCNC(=O)c1cc2nc(-c3ccco3)cc(C(F)(F)F)n2n1	6	-1
O=c1[nH]c(/C=C/c2cc(Br)ccc2O)nc2ccccc12	-1	2
O=S(=O)(Nc1cccc(F)c1)c1ccc(-c2ccccc2)cc1	79*	-4
CCOC(=O)N1CCN(c2nnc(SCC(=O)NCc3ccco3)s2)CC1	-6	-6
COc1ccccc1CNC(=O)c1c(-c2ccccc2Cl)noc1C	-11	10
Cc1ccccc1NC(=O)CCC(=O)N1CCCn2nc(-c3cccn3C)cc21	31	-2
CC(=O)N(c1ccc2oc3c(c2c1)CCCC3)S(=O)(=O)c1cccc([N+](=O)[O-])c1	9	9
CS(=O)(=O)c1ccc(Sc2cccc3cccnc23)c([N+](=O)[O-])c1	4	1
Cc1nc(-c2ccncc2)nc2c1CCC(=O)N2CCN1CCCC1	28	56*
Cc1onc(-c2ccccc2Cl)c1C(=O)Nc1cccc2ccc(-n3ccnc3)nc12	43	6
COCCNc1nc(SC)nc2c1cnn2CCNC(=O)C1CCCC1	-10	6
O=C1/C(=C/c2c[nH]c3ccccc23)CC/C1=C\c1c[nH]c2ccccc12	98*	-3
COc1ccccc1CN1CCN(Cc2ccc3c(c2)OCO3)CC1	7	-9
Cc1cccc(N2CCN(CC(O)c3ccc4c(c3)CCN4)CC2)c1C (stereo unspecified)	22	1
c1ccc(CCSc2nc3ccccc3[nH]2)cc1	3	4
NNc1ncc(Cl)cc1Cl	100*	-30
CC1=C(C(=O)Nc2cc(C)ccn2)C(c2ccc(C)cc2)C2=C(CCCC2=O)N1 (stereo unspecified)	6	-2
COc1ccc(Cl)c2c1NC(c1ccc(F)cc1)C1CC=CC21 (stereo unspecified)	50*	6
CCOC(=O)c1cc(-c2ccccc2)[nH]c(=O)c1C#N	/	-1
O=C(CCCn1c(=O)[nH]c2ccsc2c1=O)Nc1ccc(F)cc1	-3	-3
NC(=O)CC12CC3CC(C1)CC(c1ccccc1)(C3)C2	4	-9
CCn1cc2c3c(cccc31)CN(C(=O)Cc1ccc(F)cc1)CC2	64*	-5
Cc1cc(-c2nnc(CSc3nnc(NC(=O)c4ccc(Cl)s4)s3)o2)ccc1[N+](=O)[O-]	/	0

Source: PubChem (University of Kansas High Throughput Screening Laboratory)
